The record followed here is the supplement of paper PMC3724861.

This is one part of a sample in which hits are shown more often than they occur. No count for the full screen is at hand.

The subject of this assay is T1, Caupolican (Caup) homeodomain DNA-binding domain.
T1 sequence: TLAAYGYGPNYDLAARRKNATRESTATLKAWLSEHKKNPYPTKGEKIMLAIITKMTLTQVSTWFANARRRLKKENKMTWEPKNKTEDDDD
The experiment in a line: PBM E-score (8-mer, recovered from the published 9-mer minima) (E-score (dimensionless, -0.5 to 0.5)); Drosophila protein; higher = stronger relative binding preference, active = 0.31 or more. Here is the method:
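Protein binding microarray (PBM): in vitro transcribed/translated Caupolican (Caup) homeodomain DNA-binding domain (residues 214-303) applied at 100 nM to a universal 8-mer PBM array (Agilent AMADID 015681). The 8-mer enrichment score (E-score, range -0.5 to 0.5) was computed, and each 9-mer score is the minimum E-score of its two constituent 8-mers. The E-score is the same for a 9-mer and its reverse complement; 0.31 is the stated binding threshold.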
Take CACCTTGC: the “PBM E-score” value was 0.00581 (inactive).

On to ACATGGAA, for which the “PBM E-score” value was 0.296 (inactive). In the case of ACAAGGTG, the “PBM E-score” value was 0.255 (inactive). For the sequence GTACATAC, the “PBM E-score” value was 0.307 (inactive). As to ACAACACA, the “PBM E-score” value is ≥ 0.395 (active). As for CGCTGAAG, the “PBM E-score” value was -0.19 (inactive). AATGATAA: the “PBM E-score” value was 0.141 (inactive). The value for AGCAACGA was 0.0654 (inactive). CTTGTGCA: the “PBM E-score” value is 0.18 (inactive). The value for TAGTTTAA was 0.218 (inactive). As to ATGTACTC, the “PBM E-score” value was 0.303 (inactive). Regarding AGAACCCT, the “PBM E-score” value was -0.163 (inactive). Consider GATTACAC, for which the “PBM E-score” value is 0.318 (active). In the case of GGTGTCAA, the “PBM E-score” value was 0.197 (inactive). Consider AATTACAG, for which the “PBM E-score” value was 0.244 (inactive).

As for CTCTGTAC, the “PBM E-score” value is 0.137 (inactive). GCAAGGTA: the “PBM E-score” value is 0.0505 (inactive). Then CTCCGGAA, with -0.126 (inactive); and AGTACAAT, with 0.292 (inactive); and CTGCGTGA, with -0.0361 (inactive).

AGAGGATA: the “PBM E-score” value was 0.0175 (inactive). Regarding GCATACAA, the “PBM E-score” value was 0.247 (inactive). Turning to ATCTGTGC, the “PBM E-score” value was 0.0661 (inactive). Then TGTATCAA, with 0.315 (active). On to AGATACGC, for which the “PBM E-score” value is -0.121 (inactive).

Turning to AATTACAC, the “PBM E-score” value was 0.299 (inactive). Then CTGACACA, with 0.2 (inactive).

For the sequence ATATACTG, the “PBM E-score” value is 0.156 (inactive). With TGGACACA, the “PBM E-score” value is 0.199 (inactive). With ATTTACAA, the “PBM E-score” value is 0.361 (active). Regarding GTTAGGAA, the “PBM E-score” value is 0.0363 (inactive). AACAACCT: the “PBM E-score” value is 0.243 (inactive). Then CAATTAGA, with 0.0523 (inactive); and AGAGTCGG, with -0.0944 (inactive). Then CACATGAG, with 0.0472 (inactive). Turning to AGGTTACC, the “PBM E-score” value is -0.0352 (inactive). Regarding AATGTGTA, the “PBM E-score” value is 0.311 (active).

As to TACGCTCA, the “PBM E-score” value is -0.00447 (inactive).

Consider AACGACAA, for which the “PBM E-score” value is 0.241 (inactive). In the case of ATATTCGC, the “PBM E-score” value was 0.0752 (inactive). Regarding ACGTTCAT, the “PBM E-score” value was 0.101 (inactive). Then CTGTTACC, with 0.142 (inactive). TCGTGTCA: the “PBM E-score” value was 0.328 (active). Take CCTTGTAC: the “PBM E-score” value is 0.399 (active). As for AGTTATTG, the “PBM E-score” value is 0.11 (inactive). Take AGTTACAG: the “PBM E-score” value was 0.189 (inactive). ATACACAA: the “PBM E-score” value was ≥ 0.341 (active). For GCCGTGAA, the “PBM E-score” value was -0.0891 (inactive). Take CTCTCAGC: the “PBM E-score” value is -0.19 (inactive). Turning to AGTTACAC, the “PBM E-score” value was 0.303 (inactive). The value for ATGTTCGA was 0.34 (active).

With GAGTGCAA, the “PBM E-score” value is 0.065 (inactive). With CAAAGTTC, the “PBM E-score” value was -0.0431 (inactive). Then TAAGAACA, with 0.313 (active).

CGGAGTGC: the “PBM E-score” value is -0.159 (inactive). Consider CGTCTGCC, for which the “PBM E-score” value is -0.188 (inactive).

Take AGCGTGTC: the “PBM E-score” value is 0.231 (inactive). For ATACAAGA, the “PBM E-score” value was 0.322 (active).

For the sequence AATACACT, the “PBM E-score” value is 0.192 (inactive). AGAAAGCA: the “PBM E-score” value was 0.0369 (inactive).

Consider AACATGCC, for which the “PBM E-score” value was 0.302 (inactive). As to CCGTGTCC, the “PBM E-score” value is 0.218 (inactive).

For the sequence ATGGGAAC, the “PBM E-score” value was 0.0233 (inactive). On to ACAAATGA, for which the “PBM E-score” value is 0.154 (inactive).

For the sequence GAAGCGAA, the “PBM E-score” value is -0.0567 (inactive).

For the sequence GACTCGCA, the “PBM E-score” value was -0.115 (inactive).

In the case of TAATAACA, the “PBM E-score” value is 0.319 (active).

Regarding ATGTTACG, the “PBM E-score” value is 0.326 (active). Regarding GGTACAAA, the “PBM E-score” value was 0.256 (inactive). For the sequence CGCGAACG, the “PBM E-score” value is -0.0783 (inactive). In the case of CCGTACAA, the “PBM E-score” value was 0.152 (inactive). GGTAACAA: the “PBM E-score” value was 0.316 (active). In the case of CTTGTCCA, the “PBM E-score” value is 0.287 (inactive). Turning to ATTACTCA, the “PBM E-score” value is 0.112 (inactive).

On to AATGTCCC, for which the “PBM E-score” value is 0.0508 (inactive).

Consider ATAGTTCC, for which the “PBM E-score” value is -0.029 (inactive).

Turning to AACATGAT, the “PBM E-score” value was ≥ 0.424 (active).

With ATAACAAA, the “PBM E-score” value is 0.205 (inactive).

Regarding CCAAAAAG, the “PBM E-score” value is -0.00726 (inactive). For the sequence ATCCTTCG, the “PBM E-score” value is -0.116 (inactive). ACTACAGC: the “PBM E-score” value is 0.149 (inactive). For CAACATAA, the “PBM E-score” value was 0.295 (inactive). In the case of AGGTTAAT, the “PBM E-score” value was 0.0346 (inactive). Turning to CATGTAGA, the “PBM E-score” value is 0.391 (active). Turning to AAATTACG, the “PBM E-score” value is 0.0367 (inactive). Regarding ACACGACA, the “PBM E-score” value is ≥ 0.386 (active). On to ATTACACC, for which the “PBM E-score” value was 0.259 (inactive). Then AGCCAGGG, with -0.276 (inactive); and TATACATA, with 0.326 (active); and TAGTTACA, with 0.311 (active).

Consider GTTATTTA, for which the “PBM E-score” value is 0.201 (inactive). For the sequence TATATACA, the “PBM E-score” value is 0.355 (active). With ACTTGCAT, the “PBM E-score” value was 0.137 (inactive). For the sequence CGATGCTC, the “PBM E-score” value is -0.13 (inactive).

As for TACTAACA, the “PBM E-score” value was 0.253 (inactive). With CATAACAA, the “PBM E-score” value is 0.308 (inactive). The value for AACAACGC was 0.182 (inactive); that for ACCAGGCT was -0.045 (inactive). For the sequence ATTGTCCA, the “PBM E-score” value is 0.1 (inactive). On to GCGGTTCA, for which the “PBM E-score” value is -0.101 (inactive). Then AAGACATT, with 0.0764 (inactive). Regarding CTACATGA, the “PBM E-score” value was 0.36 (active). Consider CCACCGGC, for which the “PBM E-score” value is -0.281 (inactive).

As to ACGTACCT, the “PBM E-score” value is 0.0612 (inactive).

Turning to CTGTTAAC, the “PBM E-score” value was 0.117 (inactive).

Take AAGTGTAC: the “PBM E-score” value was 0.304 (inactive). GAACATAC: the “PBM E-score” value is 0.331 (active). The value for GAGAACAC was 0.236 (inactive); that for ATTCATGG was -0.039 (inactive).

In the case of AGGTTGTA, the “PBM E-score” value was ≥ 0.333 (active). The value for ACCATGTG was 0.145 (inactive); that for AGAACACA was ≥ 0.317 (active); that for GCGGTACA was 0.173 (inactive). In the case of CCGGTCAA, the “PBM E-score” value is -0.0503 (inactive).
